Test results as given in paper PMC4552634, “A New Set of Chemical Starting Points with Plasmodium falciparum Transmission-Blocking Potential for Antimalarial Drug Discovery” (PLoS ONE, 2015).
In all, about 13,000 compounds went through this assay and about 3,200 (25%) showed an effect of 50% or more. The list shows a part of the results.

The compounds below were run on P. falciparum stage V gametocytes. Conditions: 48 h, 5 µM; inhibitor.
Parameters: BacTiter-Glo ATP luminescence viability of purified stage V gametocytes in 384-well plates, per cent inhibition versus DMSO
With `O=C(Nc1ccc(OC2CCN(Cc3ccc(F)cc3)CC2)c(Cl)c1)c1cccs1` [TCMDC-133746] the “% Inhibition” value was 32.62%.
`Cc1cc(SC(C)(C)C)cc2c(Cl)c(C(N)=O)cnc12` [TCMDC-135415] was tested, and the “% Inhibition” value was 114.9%.
`O=C(Nc1ccc(-c2ccccc2)cc1)Nc1cccc(OCCN2CCCC2)c1` [TCMDC-139541] was tested, and the “% Inhibition” value was -48.88%.
For `Cn1cncc1C(=O)Nc1cccc(-c2ccc(-c3nc4ccccc4[nH]3)cc2)c1` [TCMDC-137060], the “% Inhibition” value was 87.09%.
In the case of `O=C(/C=C/c1ccc(Cl)c(Cl)c1)NCCCCCN1CCCC(c2c[nH]c3ccccc23)C1` (stereo not drawn) [TCMDC-139481], the “% Inhibition” value is reported as 8.151%.
For `CN1CCCC1CCCOC(=O)c1ccc(N)cc1` (stereo not shown) [TCMDC-131643], the “% Inhibition” value was -5.047%.
For `COc1ccc(CCN(C)CCOc2ccc(NC(=O)c3cccc4cc5ccccc5nc34)cc2)cc1OC` [TCMDC-132112], the “% Inhibition” value was -28.68%.
For `NC1CCN(Cc2cccc(-c3ccc(-c4nc5ccccc5[nH]4)s3)c2)C1.O=C(O)C(F)(F)F` (stereo not shown) [TCMDC-133869], the “% Inhibition” value was 26.1%.
`CC(C)c1ccc(Nc2nc(NCCc3cnc[nH]3)nc(NCc3ccccc3)n2)cc1` [TCMDC-139741] was tested, and the “% Inhibition” value was -6.505%.
With `O=C(Nc1ccc(S(=O)(=O)N2CCCCC2)cc1)c1cc(-c2cc(Cl)ccc2O)n[nH]1` [TCMDC-124905] the “% Inhibition” value was -12.68%.
`CC(Cc1ccc(OCc2ccccc2)cc1)NCC(O)c1cccc(Cl)c1` (stereo not drawn) [TCMDC-131473] was tested, and the “% Inhibition” value was 11.58%.
`COc1ccc2ncc(F)c([C@H](O)CN3CCC(NCc4ccc5c(c4)NC(=O)CO5)CC3)c2c1` [TCMDC-135829] was tested, and the “% Inhibition” value was -7.754%.
With `CC1CN(Cc2ccc(C#N)cc2)CCN1c1ccc(NC(=O)c2cccs2)cc1` (stereo not shown) [TCMDC-134949] the “% Inhibition” value was -2.454%.
With `Cc1ccccc1C1CCN(C2CCC(NC(=O)/C=C/c3c[nH]c4ccccc34)CC2)CC1` (stereo not drawn) [TCMDC-134103] the “% Inhibition” value was -47.56%.
`O=C(c1ccc(-c2ccc(-c3nc4cc(C(F)(F)F)ccc4[nH]3)s2)cc1)N1CCCCC1CN1CCC(O)C1` (stereo not shown) [TCMDC-132342] was tested, and the “% Inhibition” value was -28.43%.
With `COc1ccc(-c2cccc(NC(=O)c3ccc(C#N)cc3)c2)cc1CNC(C)C` [TCMDC-132610] the “% Inhibition” value was 13.1%.
With `CC(C)(CN)c1nc(-c2ccc(Br)c(O)c2)c(-c2ccncc2)[nH]1` [TCMDC-140680] the “% Inhibition” value was -59.77%.
`COc1ccc(-c2ccccc2OCCCNc2nc(NCCc3ccc(O)cc3)nc(N3CCNCC3)n2)cc1` [TCMDC-134136] was tested, and the “% Inhibition” value was 51.13%.
With `CCc1ccc(NC(=O)c2ccc(CN3CCCN(Cc4cccc(Cl)c4)CC3)cc2)cc1` [TCMDC-136438] the “% Inhibition” value was -4.503%.
With `Cc1ccccc1C1CCN(C2CCC(NC(=O)c3ccc4c(c3)-c3nocc3C(C)O4)CC2)CC1` (stereo not drawn) [TCMDC-134101] the “% Inhibition” value was -36.23%.
With `COc1cc(NC(=O)c2sc(-c3ccc(Cl)cc3)cc2NC(=O)c2ccncc2)ccc1OCCN1CCCC1` [TCMDC-135398] the “% Inhibition” value was 121.8%.
`COc1cc(C(=O)NC2CC(C)(C)N(C)C(C)(C)C2)ccc1-c1cc2cc(Cl)c(Cl)cc2[nH]1` [TCMDC-139227] was tested, and the “% Inhibition” value was 47.65%.
For `N#Cc1cccc(C(=O)NC2CCN(CCCCCNC(=O)/C=C/c3ccc(Cl)c(Cl)c3)CC2)c1` [TCMDC-135841], the “% Inhibition” value was 88.37%.
`CN1CCN(c2ccnc3ccc(NC(=O)Cc4ccc(-c5ccncc5)c5ccccc45)cc23)CC1` [TCMDC-139256] was tested, and the “% Inhibition” value was 19.54%.
In the case of `COc1ccc(C(=O)NCc2ccccc2-c2ccc(C(C)(C)C)cc2)cc1O` [TCMDC-136716], the “% Inhibition” value is reported as -20.55%.
In the case of `CC(C)CSc1cc(C(=O)Nc2cc(Cl)ccc2O)ccn1` [TCMDC-138874], the “% Inhibition” value is reported as -25.81%.
`CCn1c(-c2nonc2N)nc2c(-c3ccccc3)ncc(OCCCNCCCN3CCOCC3)c21` [TCMDC-135858] was tested, and the “% Inhibition” value was 109%.
For `O=C1NC(C(=O)Nc2ccccc2)C(c2ccccc2)S1` (stereo not shown) [TCMDC-131740], the “% Inhibition” value was 2.02%.
For `Cc1ccc(C(=O)N2CCc3cc4nccc(N5CCN6CCC[C@H]6C5)c4cc32)cc1` [TCMDC-140036], the “% Inhibition” value was -10.33%.
`CCCCCCC(C)c1cc(OCCN(CC)CC)c2c(c1)OC(C)(C)C=C2c1ccncc1` (stereo not drawn) [TCMDC-131641] was tested, and the “% Inhibition” value was 78.51%.
`Cc1cc(NC(=O)Nc2ccc(Cl)cc2F)c2ccccc2n1` [TCMDC-134658] was tested, and the “% Inhibition” value was -34.71%.
With `CCOc1ncccc1CN1CCC(N2CCc3cc(NC(=O)c4ccco4)ccc32)C1` (stereo not drawn) [TCMDC-135074] the “% Inhibition” value was -21.9%.
`COc1ccc(S(=O)(=O)NC2CCN(c3cc(C)nc(Nc4cccc(C#N)c4)n3)CC2)cc1` [TCMDC-134215] was tested, and the “% Inhibition” value was 11.7%.
For `COc1cccc(CC(=O)N2CCC(n3c(C)nc4ccc(F)cc43)CC2)c1` [TCMDC-124792], the “% Inhibition” value was 80.7%.
`C=C[C@H]1CN(CCCCCCC)CC[C@H]1C[C@@H](Cc1ccnc2ccc(OC)cc12)OC(=O)[C@](OC)(c1ccccc1)C(F)(F)F` [TCMDC-139560] was tested, and the “% Inhibition” value was 78.38%.
In the case of `O=C(Nc1cccc(CN2CCCN(Cc3ccc(O)cc3)CC2)c1)c1cc2ccccc2s1` [TCMDC-141878], the “% Inhibition” value is reported as 32.43%.
`CNCCCNc1ccnc2cc(Cl)ccc12` [TCMDC-125233] was tested, and the “% Inhibition” value was 36.92%.
With `Cc1cc(=O)c(-c2ccc(Oc3ccc(C(F)(F)F)cc3)cc2)c(C)n1O` [TCMDC-138136] the “% Inhibition” value was 12.43%.
In the case of `CN1CCN(CCCN(Cc2cccc(-c3cccc(CNCCc4ccccc4)c3)c2)C(=O)Nc2ccccc2)CC1` [TCMDC-140594], the “% Inhibition” value is reported as 106.2%.
In the case of `CCCCCCCN1CCC(NC(=O)Nc2ccnc3ccc(OC)cc23)C(CO)C1.O=C(O)C(=O)O` (stereo not shown) [TCMDC-139969], the “% Inhibition” value is reported as -36.82%.
For `O=C(NC1CCN(c2ccnc3cc(Cl)ccc23)C1)c1ccc(F)cc1` (stereo not shown) [TCMDC-133653], the “% Inhibition” value was -3.627%.
`O=c1cc(NCCCNCc2ccccc2-c2ccccc2)[nH]c2ccccc12` [TCMDC-139450] was tested, and the “% Inhibition” value was -0.2545%.
With `CCOc1ccc(-c2cc3nc(C4CCNCC4)c(C(=O)Nc4ccc(C)cc4Cl)cn3n2)cc1` [TCMDC-125296] the “% Inhibition” value was 121.3%.
`COc1cc(C(=O)N2C(c3nccs3)C(C(=O)N(OC)C(C)c3ccccc3)CC2(CC(C)C)C(=O)OC(C)(C)C)ccc1C(C)(C)C` (stereo not drawn) [TCMDC-135187] was tested, and the “% Inhibition” value was 35.9%.
In the case of `CCC(O)c1ccc(Br)cc1NC(=O)c1cccc(Cl)c1` (stereo not shown) [TCMDC-125394], the “% Inhibition” value is reported as 16.03%.
With `CN1CCN(c2ccnc3ccc(NC(=O)Nc4cccc(C#N)c4)cc23)CC1` [TCMDC-139323] the “% Inhibition” value was 13.5%.
For `COc1ccc2nccc([C@@H](O)CN3CCC(NC(=O)C(c4cc5ccccc5s4)N4CC(C)OC(C)C4)CC3)c2c1` (stereo partly drawn) [TCMDC-140995], the “% Inhibition” value was 7.748%.
With `COc1ccc2nc(N)nc(C)c2c1` [TCMDC-123907] the “% Inhibition” value was 15.32%.
`N=C(N)c1ccc(Nc2nc(Nc3ccc(-c4ccccc4)cc3)ncc2[N+](=O)[O-])cc1` [TCMDC-136145] was tested, and the “% Inhibition” value was 99.81%.
With `CC(O)CNc1nc2ccccc2n1CC(=O)Nc1cccc(C(=O)Nc2cccc(C(F)(F)F)c2)c1` (stereo not drawn) [TCMDC-124335] the “% Inhibition” value was 86.13%.
In the case of `COc1cccc2cc(C(=O)N[C@@H](CC(C)C)C(=O)N[C@H](/C=N/NC(=O)c3ccccc3)Cc3cnc[nH]3)oc12` [TCMDC-135820], the “% Inhibition” value is reported as 40.86%.
For `O=S(=O)(Nc1cccc(CCN2CCC(N3CCCCC3)CC2)c1)c1ccc(-c2ccccc2)cc1` [TCMDC-134071], the “% Inhibition” value was 47.75%.
With `OCCN1CCN(Cc2cccc(-c3cccc(-c4nc5ccc(F)cc5[nH]4)c3)c2)CC1` [TCMDC-133035] the “% Inhibition” value was -22.3%.
In the case of `Nc1cccc(CNCc2ccc(-c3cccc(-c4nc5ccccc5[nH]4)c3)cc2)c1.O=C(O)C(F)(F)F` [TCMDC-132924], the “% Inhibition” value is reported as -75.75%.
For `COc1cc(-c2nc(-c3ccc4c(c3)CCC4=NO)c(-c3ccncc3)[nH]2)ccc1OCCN1CCCCC1` [TCMDC-141257], the “% Inhibition” value was 22.85%.
For `CCNc1cc(C(=O)N[C@@H](Cc2ccccc2)[C@H](O)CNC(C)CCCC(C)C)cc(N2CCCS2(=O)=O)c1` (stereo partly shown) [TCMDC-138825], the “% Inhibition” value was 1.46%.
In the case of `CC(C)N1CCN(C(=O)c2ccc(CNCCCN3CCN(c4cccc(Cl)c4Cl)CC3)s2)CC1` [TCMDC-136520], the “% Inhibition” value is reported as 62.19%.
With `CC1CN(Cc2ccccc2)CCN1c1ccc(NC(=O)c2cccs2)cc1` (stereo not shown) [TCMDC-135005] the “% Inhibition” value was 31.52%.
In the case of `Cc1cc(O)c(C(C)C)cc1C1(c2cc(C(C)C)c(O)cc2C)OC(=O)c2ccccc21` [TCMDC-123951], the “% Inhibition” value is reported as -40.8%.
With `COc1ccc2ncc(Cl)c(CCN3CC[C@@H](CNCc4cc5c(cn4)OCS5)C3)c2n1` [TCMDC-135904] the “% Inhibition” value was -4.396%.
In the case of `Cc1sc2nc(CN3CCCC3)nc(-n3c(NCCO)nc4ccccc43)c2c1C` [TCMDC-124811], the “% Inhibition” value is reported as 45.04%.
With `C=CCNC(=O)CCCN=C(N)N` [TCMDC-131668] the “% Inhibition” value was 6.787%.
For `CN(/N=C/C=C/c1ccc(Cl)cc1)c1nc(NCCc2ccc(O)cc2)nc(N2CCNCC2)n1` [TCMDC-138546], the “% Inhibition” value was 80.85%.
For `COc1ccc(CNC2Cc3ccccc3C2)cc1-c1ccc(S(=O)(=O)NCCN2CCCC2)cc1` [TCMDC-132248], the “% Inhibition” value was 107.9%.
